ER stress surv: ER stress cell death inhibition; CSM14.1 thapsigargin ER stress survival, ATP luminescence; relative survival (cellular ATP), % at 15 µg/mL (by protocol); actives 0.33% (n = 48,000);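 active = survival measured by cellular ATP above 50% at 15 µg/ml in the first screen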;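 also: cell death triggered by about 15 µM thapsigargin; ATP read 24 h after thapsigargin was added; plate controls were thapsigargin with DMSO for no effect and DMSO without thapsigargin for full effect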
The depositor's hits bear a star. The full list was thinned out, with hits kept by preference.

SMILES	ER stress surv
O=C1CC(N2CCN(Cc3ccccc3)CC2)C(=O)N1c1ccc(Cl)c(Cl)c1 (stereo not given)	-3
C=CCn1nc(C)c(Cc2c(C)nn(CC=C)c2C)c1C	11
COc1ccc(C2CC(C(F)(F)F)n3ncc(C(=O)N(C)Cc4ccccc4)c3N2)cc1OC (stereo not given)	82*
COc1cc(OC)cc(C(=O)N2CCN(Cc3ccccc3C(F)(F)F)CC2)c1	73*
CCN(CC)C1CC(=O)N(c2ccc(Cl)cc2)C1=O (stereo not given)	3
Cc1ccc(C(=O)Nc2ccc(S(=O)(=O)N3CCCC3)cc2)cc1	0
COc1ccc(C2CC(=O)C3=C(C2)Nc2ccccc2NC3c2ccc(F)c(Br)c2)cc1 (stereo not given)	15
CN(C)c1nccc(N(Cc2ccccc2)Cc2ccccc2)c1C#N	83*
Cc1ccc(OCC(=O)NNC(=O)c2ccco2)c(Br)c1	1
CCOc1ccccc1NC(=O)CN(c1ccc(C)cc1)S(=O)(=O)c1ccc(SC)cc1	5
O=C(O)COc1ccccc1/C=N/NC(=O)/C(=C\c1ccc2c(c1)OCO2)NC(=O)c1ccccc1	-4
CCCC(=O)NC(c1ccc([N+](=O)[O-])cc1)c1c(O)ccc2ccccc12 (stereo not given)	11
COc1cc(NC(=O)c2oc3ccc(Cl)cc3c2C)ccc1NC(=O)c1ccco1	-2
COc1ccc(Br)cc1CN1CCN(C(=O)c2ccc(-c3ccccc3)cc2)CC1	98*
COc1ccc(CCN=Cc2c(O)n(-c3c(Cl)cccc3Cl)c3ccccc23)cc1OC	120*
CCOc1cc(C2Nc3ccccc3NC3=C2C(=O)CC(c2ccccc2)C3)cc(Br)c1O (stereo not given)	35
CCC(=O)NC(c1ccccc1Cl)c1c(OC(C)=O)ccc2ccccc12 (stereo not given)	11
CCN(CC)c1ccc(NC(=O)c2ccc(Cl)cc2Cl)cc1	5
CCn1c2ccccc2c2cc(CN3CCN(C(=O)c4ccncc4)CC3)ccc21	17
CC1CC(Nc2ccccc2)c2ccccc2N1C(=O)c1ccccc1 (stereo not given)	0
O=C(Nc1nc(-c2ccc(F)cc2F)cs1)c1cccc(F)c1F	0
CC(=O)Nc1cc(-c2ccc(Br)cc2)nn1Cc1ccccc1	-3
O=C(c1ccc(Cl)cc1)N1CCN(c2cccc(Cl)c2)CC1	-4
COc1cccc(-n2c(/C=C/c3c(C)[nH]c4ccccc34)nc3ccccc3c2=O)c1	1
COc1ccc(CC(=O)N2CCN(c3cccc(Cl)c3)CC2)cc1OC	7
SMILES	ER stress surv
O=C1CC(c2ccccc2)CC2=C1C(c1ccc(Cl)c(Cl)c1)Nc1ccccc1N2 (stereo not given)	6
CCn1c2ccccc2c2cc(CN3CCN(C(=O)c4cc(OC)c(OC)c(OC)c4)CC3)ccc21	113*
O=C(c1cc2nc(-c3ccc([N+](=O)[O-])cc3)cc(C(F)(F)F)n2n1)N1CCOCC1	2
Cc1ccnc(NC(=O)CSc2nc3ccccc3[nH]2)c1	-1
Oc1cc(N=C/C=C/c2cccc(Br)c2)ccc1-c1nc2ccccc2o1	-4
Brc1ccccc1-c1nc(-c2cccnc2)no1	-22
Cc1ccc(N(CC(=O)Nc2ccc(Cl)cc2C)S(=O)(=O)c2ccc(F)cc2)cc1	14
CN1C(=O)/C(=C/c2cccn2-c2cccc([N+](=O)[O-])c2)SC1=S	9
CC1CC(Nc2ccccc2)c2ccccc2N1C(=O)c1cccc(Br)c1 (stereo not given)	6
O=C1CCCC2=C1C(c1ccc(Br)cc1)Nc1ccc(C(=O)c3ccccc3)cc1N2 (stereo not given)	66*
CCn1c2ccccc2c2cc(CN3CCN(Cc4ccccc4OC)CC3)ccc21	-2
CCc1cccc(NC(=O)CC(c2ccccc2)c2ccccc2)c1	2
COc1ccc(C2CC(=O)C3=C(C2)Nc2ccccc2NC3c2c(F)cccc2F)cc1 (stereo not given)	5
COc1ccc(C2CC(=O)C3=C(C2)Nc2ccccc2NC3c2cccc(F)c2)cc1OC (stereo not given)	2
COc1cccc(OCCn2cc(C=C3C(=O)NC(=O)NC3=O)c3ccccc32)c1	7
CC(C)(C)NC(=O)c1cc(NC(=O)c2cccs2)cc(NC(=O)c2cccs2)c1	4
O=C(NN1C(=O)/C(=C/c2cccc(Br)c2)SC1=S)c1cccnc1	0
CC(=O)Nc1cccc(NS(=O)(=O)c2ccc([N+](=O)[O-])cc2)c1	1
CCC(C)c1ccc(OCCOc2ccc(/C=C3/SC(=S)N(C)C3=O)cc2OC)cc1 (stereo not given)	89*
COc1ccc(C2CC(=O)C3=C(C2)Nc2ccccc2NC3c2cc(Br)ccc2OC)cc1OC (stereo not given)	112*
O=C(O)CN1C(=O)/C(=C2\SC(=S)N(/N=C/c3cc([N+](=O)[O-])ccc3O)C2=O)c2ccccc21	17
COc1cc(/C=C2/SC(=S)N(C)C2=O)ccc1OCc1cccc2ccccc12	8
Cc1cc(Cl)ccc1NC(=O)C1CCCN1C(=O)OC(C)(C)C (stereo not given)	1
CCOC(=O)c1c(NC(=S)NC(=O)c2ccc(F)cc2)sc2c1CCCCC2	11

Compound activity as filed in PubChem.
